Our source for the AC50 and activity, negative = inhibition values is PubChem BioAssay AID1851 (National Center for Advancing Translational Sciences (NCATS), 2009).

In all, about 16,000 compounds went through this assay and about 5,700 (36%) were called active. Inconclusive results (about 24%) are left out. Calls follow the shape of the dose curve; as a rule, active = well fitted curve in the direction sought with a large enough effect; inconclusive = small, poorly fitted or top-dose-only effect, or effect the other way; inactive = no such curve, though single readings can be large or run the other way. This is one part of the list.
% is scaled to controls: 0 for no effect and ±100 for the full control effect.

Chain of Cytochrome P450 1A2 (Homo sapiens) (P05177 whole entry, looked up): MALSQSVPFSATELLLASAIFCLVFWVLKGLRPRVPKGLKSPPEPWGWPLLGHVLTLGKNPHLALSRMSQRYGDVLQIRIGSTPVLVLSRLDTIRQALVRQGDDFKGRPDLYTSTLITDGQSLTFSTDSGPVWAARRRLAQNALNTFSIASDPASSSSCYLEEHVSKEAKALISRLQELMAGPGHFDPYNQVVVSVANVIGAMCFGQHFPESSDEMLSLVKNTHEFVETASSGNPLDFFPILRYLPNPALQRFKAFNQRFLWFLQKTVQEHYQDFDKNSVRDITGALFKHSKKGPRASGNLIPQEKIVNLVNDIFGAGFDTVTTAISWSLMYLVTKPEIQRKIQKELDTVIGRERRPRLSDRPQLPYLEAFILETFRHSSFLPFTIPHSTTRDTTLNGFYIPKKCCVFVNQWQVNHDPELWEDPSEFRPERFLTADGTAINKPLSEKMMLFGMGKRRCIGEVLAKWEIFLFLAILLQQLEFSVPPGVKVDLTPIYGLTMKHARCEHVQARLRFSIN

The assay concerns the target Cytochrome P450 1A2 (Homo sapiens) (UniProt P05177). As to the kind of experiment: Cytochrome panel assay with activity outcomes. The following applies: recombinant CYP, pro-luciferin dealkylation, luminescence, p450-cyp1a2; series mostly up to 57.1 µM.
Consider `CCCN1CCc2cc(O)cc3c2[C@H]1Cc1ccc(O)c(O)c1-3`, for which the AC50 (as a rule, the concentration giving half of the maximal activity seen) is 12.6 µM (active). On the same count and under the same terms, in the case of `CS(=O)(=O)N1CCC2(CC1)CN(Cc1ccncc1)C2` it was “inactive”; in that of `c1ccc(CN2CCC3(CCNCC3)CC2)cc1`, “inactive”; in that of `CCOC(=O)c1[nH]c(C)c(C(=O)N2CCC3(CC2)OCCO3)c1C`, “inactive”. As for `CCOC(=O)N(c1ccccc1)P1(=S)OCCO1`, the half-maximal activity concentration (AC50) is 20 µM (active).

Regarding `CCCCc1ccc(-c2nc(NC(=O)C3C4CCC(O4)C3C(=O)O)sc2C)cc1` (centres undefined), the AC50 was 15.8 µM (active). With `CCN1CCN(S(=O)(=O)c2ccc(Cl)nc2)CC1`, the AC50 result was “inactive”.

As for `CN1CCCC2(CCN(C(=O)c3ccncc3)CC2)C1`, the AC50 entry is “inactive”. For `CN1Cc2c(ccc3c2OCO3)[C@@H]2[C@@H](O)Cc3cc4c(cc3[C@@H]21)OCO4`, the AC50 was 2.51 µM (active). Consider `C[C@@H]1Cc2cc3c(cc2C(c2ccc(N)cc2)=NN1)OCO3`, for which the AC50 was 5.01 µM (active). Still for that read-out and setting: under `CC[C@H](C)C(=O)O[C@@H]1[C@H](O)[C@@H]2[C@H](CN3C[C@@H](C)CC[C@@H]3[C@@]2(C)O)[C@@H]2C[C@@]34O[C@@]5(O)[C@@H](OC(=O)[C@](C)(O)CC)CC[C@@]3(C)[C@H]5[C@H](OC(C)=O)[C@@H](OC(C)=O)[C@H]4[C@]12O` stands “inactive”; under `CC(C)C[C@H]1C(=O)N2CCC[C@@H]2[C@]2(O)O[C@](NC(=O)[C@H]3C=C4c5cccc6[nH]c(Br)c(c56)C[C@H]4N(C)C3)(C(C)C)C(=O)N12`, “inactive”; under `C[C@H](Br)CN(C[C@H](C)Br)c1ccc2c(c1)Cc1ccccc1-2`, 3.16 µM (active). On the same count and under the same terms, in the case of `CP(=O)(O)C1=CCNCC1` it was “inactive”; in that of `CCCn1c(=O)c2[nH]c(C3CCCC3)nc2n(CCCOC(=O)c2ccc(S(=O)(=O)F)cc2)c1=O`, “inactive”. Take `C[C@@]12CC[C@H]3[C@@H](CC[C@@H]4C[C@H]5S[C@H]5C[C@]43C)[C@H]1CC[C@H]2O`: the AC50 is 0.0251 µM (active). As to `c1csc(CN2CCCC3(CCNCC3)C2)n1`, the AC50 entry is “inactive”. The same measure, in the same setting: under `CC(=O)O[C@H]1C[C@@H](O[C@@H]2[C@H](C)O[C@H](O[C@@H]3[C@H](C)O[C@H](O[C@@H]4CC[C@@]5(C)[C@@H](CC[C@]6(C)[C@]5(C)C[C@H](O)[C@]5(C)[C@@H](C7=CC(=O)OC7)CC[C@@]56O)C4)C[C@@H]3O)C[C@@H]2O)O[C@@H](C)[C@H]1O[C@H]1O[C@@H](CO)[C@@H](O)[C@@H](O)[C@@H]1O` stands “inactive”. `O=c1[nH]oc2c1CCNC2`: the AC50 result is “inactive”. The same measure, in the same setting: under `Cn1cnc(CCN)c1` stands “inactive”.

Take `COCC(=O)N1CCC2(CCCN(Cc3ccncc3)C2)CC1`: the AC50 result is “inactive”.

As for `C=CCN1CCc2cccc3c2[C@@H]1Cc1ccc(O)c(O)c1-3`, the AC50 is 3.16 µM (active). Turning to `CC(C)CCC[C@@H](C)[C@@H]1CC[C@@H]2[C@H]3CC[C@H]4C[C@@H](N)CC[C@@]4(C)[C@@H]3CC[C@]21C`, the activity, negative = inhibition is 3.33% [at 11.4 µM] (inactive). With `CC(C)NC(=O)N1CCC2(CC1)CCN(C(=O)Oc1ccccc1)CC2`, the AC50 entry was “inactive”. The same measure, in the same setting: in the case of `CP(=O)(O)CCCN` it was “inactive”. On the same count and under the same terms, in the case of `Cc1nc2sccc2c(=O)n1-c1ccccc1Cl` it was “inactive”; in that of `O=C1NC(=S)NC(=O)C1=Cc1cccc2cc3ccccc3cc12`, 0.398 µM (active); in that of `S=C(Nc1ccc(Cl)cc1)NC1CC2CCCC(C1)N2C1CCCC1` (centres undefined), “inactive”. Consider `NC(=O)CN1CCCC1=O`, for which the AC50 entry was “inactive”. On the same count and under the same terms, under `COc1cc(CN2CCN(C(=O)COc3ccccc3)CC2)cc(OC)c1OC` stands “inactive”; under `Nc1nc2ccc(Cl)cc2c2nc(-c3ccco3)nn12`, 0.0631 µM (active); under `C=C1C/C(=C\C)C(=O)O[C@@H]2CCN3CC=C(COC(=O)[C@@]1(C)O)[C@H]23`, “inactive”. The same measure, in the same setting: under `COc1ccc(C[C@H]2c3cc(OC)c(OC)cc3CCN2C)cc1OC` stands “inactive”; under `CC(C)CN1CCC2(CC1)CCN(S(C)(=O)=O)CC2`, “inactive”. For `NC(=O)c1ccc(C(=O)Nc2ccc([As](=O)(O)O)cc2)cc1`, the activity, negative = inhibition was -13.8% [at 2.29 µM] (inactive). As to `CC[C@@H](CO)NC(=O)[C@H]1C=C2c3cccc4c3c(cn4C)C[C@H]2N(C)C1`, the AC50 was 15.8 µM (active).

Consider `O=P(O)(O)CCP(=O)(O)O`, for which the activity, negative = inhibition was 0.113% [at 11.4 µM] (inactive). For `N[C@H](C(=O)O)c1cc(=O)[nH]o1`, the AC50 result was “inactive”. On to `CC(=O)N[C@@H]1CCSC1=O`, for which the activity, negative = inhibition is -5.47% [at 25.6 µM] (inactive).

For `Cc1c2cc[n+](CCN3CCCCC3)cc2c(C)c2c1[nH]c1ccc(O)cc12`, the AC50 was 2.51 µM (active).

For `N#CC(C#N)=Cc1cc(O)c(O)c(O)c1`, the AC50 entry was “inactive”.

As to `COc1cc(-c2ccc(=O)[nH]n2)ccc1OC(F)F`, the AC50 was 2.51 µM (active).

Take `C[C@H](N)[C@H](O)c1ccc(O)c(O)c1`: the AC50 entry was “inactive”. `CCCN(CCC)C1Cc2cc(OC)c(OC)cc2C1`: the AC50 result was “inactive”. With `CC[C@]1(c2cccc(O)c2)CCCCN(C)C1`, the AC50 result was “inactive”. The same measure, in the same setting: in the case of `CCCC[N+]1(C)[C@@H]2CC(OC(=O)[C@@H](CO)c3ccccc3)C[C@H]1[C@H]1O[C@H]12` (some centres undefined) it was “inactive”; in that of `C[C@@]12C(=O)OC(=O)[C@@]1(C)[C@H]1CC[C@@H]2O1`, “inactive”.

In the case of `CN(C)CCCc1c[nH]c2ccccc12`, the activity, negative = inhibition is -12.5% [at 11.4 µM] (inactive). For `CCC1(C)CC(=O)NC(=O)C1`, the AC50 entry is “inactive”. The same measure, in the same setting: under `COC(=O)C1=CCCN(C)C1` stands “inactive”; under `C[C@@]12CC(=O)[C@H]3[C@@H](CCC4=CC(=O)CC[C@]43C)[C@H]1CCC2=O`, “inactive”.

For `COC(=O)CN1CN(c2ccccc2)C2(CCN(Cc3ccc4ccccc4c3)CC2)C1=O`, the AC50 entry was “inactive”. With `COc1cccc(-n2c(O)c(C=NCCN3CCOCC3)c(=O)[nH]c2=O)c1`, the AC50 result is “inactive”. Consider `O=C(NCP(=O)(O)O)c1cccnc1`, for which the activity, negative = inhibition is -11.9% [at 11.4 µM] (inactive).

For `CCN1C[C@]2(C)CC[C@H](OC)[C@@]34[C@@H]2[C@H](OC(C)=O)[C@]2(OCO[C@@]25C[C@@H](OC)[C@@H]2C[C@@]3(O)[C@H]5[C@@H]2OC)[C@H]14`, the activity, negative = inhibition was -3.74% [at 25.6 µM] (inactive).

In the case of `COc1ccc(C2SCC(=O)Nc3c2c(C)nn3C2CCOC(C)(C)C2)cc1` (centres undefined), the AC50 entry is “inactive”. Regarding `CCOc1ccc(C2C(C#N)=C(N)Oc3c2c(=O)oc2ccccc32)cc1` (centres undefined), the AC50 is 5.01 µM (active). Consider `CN1CCC2(CC1)CCN(C(=O)Oc1ccccc1)CC2`, for which the AC50 result is “inactive”.

With `CC(=O)OCC1=C(C(=O)[O-])N2C(=O)[C@@H](NC(=O)CCC[C@@H](N)C(=O)[O-])[C@@H]2SC1.[Zn+2]`, the AC50 entry was “inactive”.
